Screens (PubChem BioAssay)
Gal4-VP16 FLuc: Gal4-VP16 reporter inhibition counter-screen; Drosophila S2 Gal4-VP16 UAS-luciferase, luminescence, 20 h; Potency, µM (doses to about 53.6 µM), inactives show top-dose activity, negative = inhibition, usual class: inhibitors; actives 3.5% (n = 310,000);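 also: Gal4-VP16 expression switched on by copper sulfate through the metallothionein promoter; nearly all actives have a fitted effect of over 50% in size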
DT40 TDP1 CPT: DT40-hTDP1 cell growth loss with CPT; chicken DT40 Tdp1-/-;hTDP1 cells + 20 nM CPT, ATP luminescence, 48 h; Potency, µM (titrated, usually from 46.2 µM), for inactives: top-dose activity change, negative = growth inhibition, most hits filed as inhibitors; actives 12% (n = 420,000); AID 686979; also: nearly all actives have a fitted effect of over 55% in size
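Cell growth measured by CellTiter-Glo luminescence after a minimum 48 h, 37 C compound exposure with 20 nM CPT in Tdp1-knockout DT40 cells stably expressing hTDP1, seeded 400/well; qHTS titration format.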
TDP1 block: inhibitors of human tyrosyl-DNA phosphodiesterase TDP1; AID 485290; recombinant TDP1, AlphaScreen DNA substrate cleavage; Potency, µM (series often up to 130 µM), without a hit: at the top dose activity change, negative = inhibition, actives largely listed as inhibitors; actives 0.28% (n = 350,000); also: nearly all actives have a fitted effect of over 40% in size
Target sequence (Q9NUW8 whole entry, looked up): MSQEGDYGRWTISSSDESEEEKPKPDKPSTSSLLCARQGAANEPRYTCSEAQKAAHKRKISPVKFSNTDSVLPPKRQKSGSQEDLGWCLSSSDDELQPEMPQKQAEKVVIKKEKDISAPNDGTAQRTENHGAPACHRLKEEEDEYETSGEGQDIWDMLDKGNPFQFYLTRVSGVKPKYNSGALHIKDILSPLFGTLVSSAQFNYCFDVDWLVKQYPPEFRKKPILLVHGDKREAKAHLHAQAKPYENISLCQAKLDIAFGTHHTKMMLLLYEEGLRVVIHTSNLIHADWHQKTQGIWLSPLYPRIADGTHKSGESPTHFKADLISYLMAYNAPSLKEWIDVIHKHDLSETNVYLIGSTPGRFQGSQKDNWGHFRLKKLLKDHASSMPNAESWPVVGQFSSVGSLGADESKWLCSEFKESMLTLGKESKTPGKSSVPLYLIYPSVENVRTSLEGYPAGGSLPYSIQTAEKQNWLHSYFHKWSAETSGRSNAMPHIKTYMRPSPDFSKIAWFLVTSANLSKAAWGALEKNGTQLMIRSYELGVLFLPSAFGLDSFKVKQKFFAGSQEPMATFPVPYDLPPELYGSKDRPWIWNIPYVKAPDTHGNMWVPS
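AlphaScreen read-out: signal falls as enzyme removes the 3' tyrosine-FITC from a 5'-biotinylated DNA oligo (15 nM, 5 min, RT). Enzyme was E. coli-made recombinant Tdp1 at 1 nM, exposed to compound for 15 min beforehand; beads 10 ug/ml, 10 min.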
RORgamma inh: ROR gamma (mouse) transcription inhibition; Drosophila S2 Gal4-RORgamma UAS-luciferase reporter, 20 h; Potency, µM (highest dose often 53.6 µM), without a hit: at the top dose activity change, negative = inhibition, actives largely listed as inhibitors; actives 5.4% (n = 310,000); AID 2551; also: nearly all actives have a fitted effect of over 60% in size
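Luciferase reporter read in Schneider cells carrying Gal4-RORγ (mouse) and UAS-Photinus luciferase; cells given compound 1 h before 700 uM copper sulfate induction, then incubated 20 h at ambient temperature.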
TDP1 cell noCPT: qHTS for Inhibitors of human tyrosyl-DNA phosphodiesterase 1 (TDP1): qHTS in cells in absence of CPT. DT40 Tdp1-/- hTDP1 cells, no CPT, ATP luminescence, 48 h. Potency, µM (highest dose often 46.2 µM), inactives show top-dose activity change, negative = growth inhibition, most hits filed as inhibitors. actives 15% (n = 420,000); also: nearly all actives have a fitted effect of over 55% in size
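A cellular qHTS used chicken DT40 cells lacking endogenous Tdp1 but carrying stably transfected human TDP1. Compounds were applied without camptothecin, and cell growth kinetics were judged by ATP-dependent luminescence after ≥48 hr.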
* = called active by the depositor; ? = inconclusive; · = no result shown; [ ] = dose if it differs, or a comment. A selection: hits, their analogues and other compounds. The true share with any hit is near 19%. Calls follow the shape of the dose curve; as a rule, active = well fitted curve in the direction sought with a large enough effect; inconclusive = small, poorly fitted or top-dose-only effect, or another doubt; inactive = no such curve, though single readings can be large; an effect the other way counts as inactive or inconclusive. % is scaled to controls: 0 for no effect and ±100 for the full control effect; potency is read from the fitted curve at half-maximal effect.

SMILES	Gal4-VP16 FLuc	DT40 TDP1 CPT	TDP1 block	RORgamma inh	TDP1 cell noCPT
COc1ccccc1NC(=O)CSCc1cc(=O)c2c(C)cc(C)cc2[nH]1	·	16%	5%	·	?
Cc1cccc(N2C(=O)NC3(CCCCC3)C2=O)c1	16%	0%	2%	38%	-8%
CCOc1ccc(S(=O)(=O)N2CCN(C(=O)c3cccn3C)CC2)cc1	3%	?	9%	28%	15µM*
COc1ccc(S(=O)(=O)N2CCN(C(=O)CN3C(=O)NC(C)(c4ccc5ccccc5c4)C3=O)CC2)cc1 (configuration not stated)	·	?	·	·	23µM*
COc1ccc(-c2nc(-c3ccccc3)c(NC(C)C)o2)cc1	-5%	·	7%	-5%	·
CCOc1ccc(NC(=S)NN(C)C(=S)Nc2ccc(OCC)cc2)cc1	?	?	11%	7.9µM*	?
COc1ccc(-n2cc(-c3ccc(Cl)cc3)[nH]c2=S)cc1	4%	-10%	1%	-42%	2%
CCOc1ccc(NC(=S)NC(=O)c2c(Cl)cnn2CC)c([N+](=O)[O-])c1	?	4%	5%	7.9µM*	-4%
Cn1nccc1C(=O)NC1CCCc2c1cnn2-c1cc(F)cc(F)c1 (configuration not stated)	?	15µM*	0%	?	?
COc1ccc2c(c1)[C@@]1(C)CCC[C@](C)(CO)C1CC2 (some centres not stated)	-17%	?	10%	-17%	-30%
Cc1ccccc1Nc1nc(-c2cccnc2)nc2ccccc12	-2%	?	·	?	21µM*
O=C(O)c1ccccc1SCc1cn2ccccc2n1	-9%	16%	2%	-5%	-5%
COc1ccc(C(=O)NC(Nc2ccc(C)cc2)C(Cl)(Cl)Cl)cc1 (configuration not stated)	-75%	21µM*	1%	1%[10 µM]	18µM*
COc1cc2cc(C(c3nnnn3C(C)(C)C)N3CCc4ccccc43)c(=O)[nH]c2cc1OC (configuration not stated)	-3%	-35%	8%	2%	21µM*
CCSc1ccc([C@@H]2[C@@H]3C(=O)N(CC)C(=O)[C@@H]3[C@]3(C(=O)OC)CCCCN23)cc1	·	16µM*	-2%	·	23µM*
Cc1ccc(S(=O)(=O)c2nnn3c2nc(Nc2ccc(C(C)C)cc2)c2sccc23)cc1C	·	4.1µM*	0%	·	4.6µM*
COc1ccc(N2CCN(C(=O)C3CCCN(S(=O)(=O)c4ccc(C)cc4)C3)CC2)cc1 (configuration not stated)	?	9.2µM*	·	?	9.2µM*
CC(C)(C)c1ccc(NC(=O)CON=C(N)c2ccccc2)cc1	·	?	-3%[0.505 µM]	·	29µM*
Cc1c(Cl)cccc1NC(=O)Cn1cnc(S(=O)(=O)N2CCCC2)c1	2%	-9%	2%	6%	-4%
Cc1cc(NC(=O)CCC(=O)N(CC(=O)NC2CCCC2)c2ccc(Cl)c(Cl)c2)no1	-6%	-17%	·	18%	?
Cc1ccc(/C=N/NC(=S)N2CCOCC2)cc1	0.89µM*	-12%	8%	0.56µM*	-23%
COc1ccc(-c2nc(SC)n(C(=O)c3ccco3)n2)cc1	3%	-28%	0%	43%	-29%
CCCCCC(C)NC(=O)CN1C(=O)NC(C)(c2ccc3ccccc3c2)C1=O (configuration not stated)	13µM*	?	7%	5µM*	?
CCn1c2ccccc2c2nnc(SCC(=O)N3CC(C)OC(C)C3)nc21 (configuration not stated)	-12%	?	7%	-21%	16µM*
CCCC1(c2ccccc2)NC(=O)N(CC(=O)N2CC(=O)Nc3ccccc32)C1=O (configuration not stated)	·	?	3%	·	-19%
SMILES	Gal4-VP16 FLuc	DT40 TDP1 CPT	TDP1 block	RORgamma inh	TDP1 cell noCPT
COc1ccc(NC(=O)N(C)C[C@H]2Oc3c(NC(=O)Nc4c(C)noc4C)cccc3C(=O)N([C@H](C)CO)C[C@@H]2C)cc1	·	2%	0%	·	2%
CCCCn1c(=N)n(CCOc2ccccc2OC)c2ccccc21	·	2.9µM*	-1%	·	4.1µM*
CCOC(=O)Cc1csc(NC(=O)Cc2ccc(Cl)cc2)n1	-12%	?	-3%	44%	-25%
O=C(NCCCCc1ccccc1)C1CC(c2cc(C(F)(F)F)cc(C(F)(F)F)c2)=NO1 (configuration not stated)	-21%	-6%	2%	0%	-20%
CCOc1ccccc1OCCCOc1ccc([N+](=O)[O-])cc1Cl	-5%	-74%	12%	9%	23µM*
CCc1cnc2c(c1SCC(=O)Nc1ccc(OC)c(OC)c1)c(=O)n(C)c(=O)n2C	·	?	-5%	·	?
CC(=O)Nc1ccc(S(=O)(=O)NC(C(=O)O)C2=CCC=CC2)cc1 (configuration not stated)	-2%	1%	4%	-1%	0%
COc1cccc(C(=O)Nc2cc(S(=O)(=O)N3CCCCC3)ccc2OC)c1	0%	?	2%	-3%	?
Cc1cc(NC(=O)c2cc(-c3ccccc3C)nc3ccccc23)no1	-4%	?	8%	-9%	21µM*
Cc1ccc(NS(=O)(=O)c2ccc(Br)cc2)nc1	4%	-17%	3%	16%	-9%
CCOC(=O)C(Cc1ccccc1)NC(=O)CNC(=O)CNC(=O)OCc1ccccc1 (configuration not stated)	7%	-3%	2%	5%	-23%
Cc1ccc(OCCn2cc(C(=O)c3ccco3)c3ccccc32)cc1C	·	15µM*	0%	·	18µM*
COc1ccccc1C(=O)Nc1c(C(=O)Nc2ccccc2F)oc2ccccc12	·	21µM*	-1%	·	26µM*
COC(=O)c1sccc1NC(=O)Nc1cccc(C)c1C	?	-17%	4%	10%	0%
CC(=O)N1N=C(c2ccccc2)CC1c1cn(C)c2ccccc12 (configuration not stated)	4%	?	5%	8%	21µM*
C/C(=N\NC(=O)c1ccc(Cl)cc1)c1cccs1	16µM*	-17%	0%	7.1µM*	?
Cc1nnc(NC(=O)c2nc(S(=O)(=O)Cc3ccccc3C)ncc2Cl)s1	0.71µM*	15µM*	-5%	3.5µM*	12µM*
C[C@H](CO)N1C[C@H](C)[C@H](CN(C)S(=O)(=O)c2ccc(F)cc2)OCc2cnnn2CCCC1=O	·	15%	·	·	-39%
CCOc1ccc(N(C(=O)c2snc(C(N)=O)c2N)C(C(=O)NCC2CCCO2)c2ccco2)cc1 (configuration not stated)	-3%	?	0%	26%	?
COc1cc(O)c(C(CC(=O)N2CCN(c3ccccc3)CC2)c2ccc3c(c2)OCO3)c(OC)c1 (configuration not stated)	-4%	?	14%	-9%	?
O=C(c1cn(-c2ccccc2)nc1-c1ccc(Cl)cc1)N1CCOCC1	5%	-13%	3%	12%	-19%
CN(C(=O)CSc1nc2ccc(NC(=O)c3ccccc3F)cc2s1)c1ccccc1	·	15µM*	2%	·	9.2µM*
CC1(C)CC(=O)C(C=Nc2ccc(O)cc2)=C(O)C1	6%	?	0%	-1%	23µM*
